Reference: PubChem BioAssay (NCATS)
Results filed as inconclusive are left out. Entries that show only a call come without a potency. Active and inactive are the calls of the source. Calls follow the shape of the dose curve; as a rule, active = well fitted inhibition curve with a large enough effect; inconclusive = small, poorly fitted or top-dose-only effect; inactive = flat fitted curve, though single readings scatter.

Assays:
Assay in all cases: qHTS profiling for inhibitors of Plasmodium falciparum proliferation (AID 504749); also: nearly all actives have a fitted effect of over 60% in size
Conditions in all cases: P. falciparum in erythrocytes, SYBR Green DNA, 72 h; series mostly up to 28.7 µM
CP201 = tested on: CP201
Method in brief: (§1)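 Infected RBCs, 0.3% parasitemia/2.5% Hct final; cpd 72 h, 37 C, 5% CO2; lysis buffer with saponin/triton/SYBR Green I, o/n RT dark; FI 485/535; norm. to artemisinin (0.29 uM) and DMSO.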

CP203 = tested on: CP203
Method in brief: as §1

CP211 = tested on: CP211
Method in brief: as §1

CP215 = tested on: CP215
Method in brief: as §1

CP217 = tested on: CP217
Method in brief: as §1

CP238 = tested on: CP238
Method in brief: as §1

CP247 = tested on: CP247
Method in brief: as §1

CP250 = tested on: CP250
Method in brief: as §1

CP252 = tested on: CP252
Method in brief: as §1

CP256 = tested on: CP256
Method in brief: as §1

CP262 = tested on: CP262
Method in brief: as §1

CP265 = tested on: CP265
Method in brief: as §1

CP268 = tested on: CP268
Method in brief: as §1

CP269 = tested on: CP269
Method in brief: as §1

CP291 = tested on: CP291
Method in brief: as §1

CP297 = tested on: CP297
Method in brief: as §1

CP266 = tested on: CP266
Method in brief: as §1

CP286 = tested on: CP286
Method in brief: as §1

CP237 = tested on: CP237
Method in brief: as §1

CP260 = tested on: CP260
Method in brief: as §1
Potency is read from the fitted curve at half-maximal effect.

Row | Structure (SMILES) | Potency (CP201) | Potency (CP203) | Potency (CP211) | Potency (CP215) | Potency (CP217) | Potency (CP238) | Potency (CP247) | Potency (CP250) | Potency (CP252) | Potency (CP256) | Potency (CP262) | Potency (CP265) | Potency (CP268) | Potency (CP269) | Potency (CP291) | Potency (CP297) | Potency (CP266) | Potency (CP286) | Potency (CP237) | Potency (CP260)
1 | Cc1c(C)c2c(c(C)c1OC(=O)CCC(=O)O)CC[C@@](C)(CCC[C@H](C)CCC[C@H](C)CCCC(C)C)O2 | inactive | inactive | inactive | inactive | inactive | inactive | inactive | inactive | inactive | inactive | inactive | inactive | inactive | inactive | inactive | inactive | – | – | – | –
2 | Cc1cc(-c2ccc(N=Nc3c(S(=O)(=O)O)cc4cc(S(=O)(=O)O)cc(N)c4c3O)c(C)c2)ccc1N=Nc1c(S(=O)(=O)O)cc2cc(S(=O)(=O)O)cc(N)c2c1O | inactive | inactive | inactive | inactive | – | – | – | – | inactive | inactive | inactive | inactive | – | inactive | inactive | inactive | inactive | inactive | – | –
3 | CC[C@H]1OC(=O)[C@H](C)[C@@H](O[C@H]2C[C@@](C)(OC)[C@@H](O)[C@H](C)O2)C(C)[C@@H](O[C@@H]2O[C@H](C)C[C@H](N(C)C)[C@@H]2O)[C@](C)(OC)C[C@@H](C)C(=O)[C@H](C)[C@@H](O)[C@]1(C)O (stereo partly specified) | inactive | inactive | – | – | – | inactive | inactive | – | inactive | 1.26 µM (active) | – | inactive | inactive | inactive | inactive | – | inactive | 8.91 µM (active) | 7.94 µM (active) | 5.62 µM (active)
4 | CC(=O)Oc1cccc2c1C(=O)c1c(OC(C)=O)cc(C(=O)O)cc1C2=O | inactive | inactive | – | inactive | inactive | inactive | inactive | inactive | inactive | inactive | inactive | inactive | inactive | inactive | inactive | inactive | inactive | inactive | inactive | inactive
5 | C[C@]12CCC(=O)C[C@@H]1CC[C@@H]1[C@@H]2CC[C@]2(C)C=CC[C@@H]12 | inactive | inactive | inactive | inactive | inactive | inactive | inactive | – | inactive | inactive | inactive | inactive | inactive | inactive | inactive | inactive | inactive | – | – | –
6 | Nc1ccc(N=Nc2ccccc2)c(N)n1 | inactive | inactive | inactive | – | inactive | inactive | inactive | inactive | inactive | inactive | inactive | inactive | inactive | inactive | inactive | inactive | inactive | inactive | inactive | inactive
7 | CCCCO | inactive | inactive | inactive | – | inactive | inactive | inactive | inactive | inactive | inactive | inactive | inactive | inactive | inactive | inactive | inactive | – | inactive | inactive | inactive
8 | O=P(O)(O)OC[C@H](O)CO | inactive | inactive | inactive | – | inactive | inactive | inactive | inactive | inactive | inactive | inactive | inactive | inactive | inactive | inactive | inactive | – | inactive | inactive | inactive
9 | CCN(CC)CCOc1ccc2nc(N(C)C)sc2c1 | inactive | inactive | inactive | – | inactive | inactive | inactive | inactive | inactive | inactive | – | inactive | inactive | inactive | inactive | inactive | inactive | inactive | inactive | inactive
10 | CCCOc1cc(N)ccc1C(=O)OCCN(CC)CC | inactive | inactive | – | inactive | inactive | inactive | – | inactive | inactive | – | inactive | inactive | inactive | – | inactive | – | inactive | inactive | inactive | inactive
11 | CC(C)NCC(O)COc1ccccc1-n1cccc1 (stereo unspecified) | inactive | inactive | inactive | inactive | inactive | inactive | inactive | inactive | inactive | inactive | inactive | inactive | inactive | inactive | inactive | – | inactive | inactive | – | –
12 | Cc1ncc[nH]1 | inactive | inactive | inactive | – | inactive | inactive | inactive | inactive | inactive | inactive | inactive | inactive | inactive | inactive | inactive | inactive | inactive | inactive | inactive | inactive
13 | O=C(O)CCC(=O)c1ccc(-c2ccccc2)cc1 | inactive | inactive | inactive | – | inactive | inactive | inactive | inactive | inactive | inactive | inactive | inactive | inactive | inactive | inactive | inactive | inactive | inactive | inactive | inactive
14 | COc1ccc2c(=O)c(C)c(-c3ccccc3)oc2c1CN(C)C | inactive | inactive | inactive | – | inactive | inactive | inactive | inactive | inactive | inactive | inactive | inactive | – | inactive | – | inactive | inactive | – | – | inactive
15 | C/C=C/C=C/C(=O)O | inactive | inactive | inactive | – | inactive | inactive | inactive | inactive | inactive | inactive | inactive | inactive | inactive | inactive | inactive | inactive | inactive | inactive | inactive | inactive
16 | C[C@H](CCCC(C)(C)O)[C@H]1CC[C@H]2[C@@H]3CC=C4C[C@@H](O)CC[C@]4(C)[C@H]3CC[C@]12C | inactive | inactive | inactive | inactive | inactive | inactive | inactive | – | inactive | inactive | inactive | inactive | inactive | inactive | inactive | inactive | inactive | inactive | – | inactive
17 | Cn1c(=O)c2c(ncn2CCOC(=O)C(C)(C)Oc2ccc(Cl)cc2)n(C)c1=O | inactive | inactive | inactive | inactive | – | – | – | inactive | – | – | inactive | – | inactive | inactive | inactive | inactive | inactive | inactive | inactive | inactive
18 | CC(=O)[O][Al][O]C(C)=O | inactive | – | – | inactive | inactive | inactive | inactive | inactive | inactive | inactive | inactive | inactive | – | – | – | – | inactive | inactive | inactive | inactive
19 | CC[C@H]1OC(=O)[C@H](C)[C@@H](O[C@H]2C[C@@](C)(OC)[C@@H](O)[C@H](C)O2)[C@H](C)[C@@H](O[C@@H]2O[C@H](C)C[C@H](N(C)C)[C@H]2O)[C@](C)(O)C[C@@H](C)CN(C)[C@H](C)[C@@H](O)[C@]1(C)O | – | – | – | – | 5.62 µM (active) | 5.62 µM (active) | – | – | 4.47 µM (active) | 2.24 µM (active) | – | 10 µM (active) | – | 1.51 µM (active) | – | 5.36 µM (active) | – | 3.98 µM (active) | 5.01 µM (active) | –
20 | CCCCCCCCCCCCCCCCOCCOCCOCCOCCOCCOCCOCCOCCOCCOCCOCCOCCOCCOCCOCCOCCOCCOCCOCCOCCO | – | – | – | – | – | – | – | – | – | – | inactive | – | – | – | – | – | inactive | – | 7.08 µM (active) | 11.2 µM (active)
21 | O=C(CCCN1CCC(C(=O)c2ccc(F)cc2)CC1)c1ccc(F)cc1 | inactive | – | inactive | inactive | inactive | inactive | – | inactive | inactive | inactive | inactive | inactive | – | – | – | inactive | inactive | – | – | –
22 | Cn1cc(NC(=O)c2cc(NC(=O)c3cc(NC=O)cn3C)cn2C)cc1C(=O)NCCC(=N)N | – | 12 µM (active) | – | – | 7.08 µM (active) | 11.2 µM (active) | 6.31 µM (active) | 7.94 µM (active) | 8.91 µM (active) | 11.2 µM (active) | – | 11.2 µM (active) | 9.53 µM (active) | 7.57 µM (active) | 9.53 µM (active) | – | – | 3.98 µM (active) | 8.91 µM (active) | 12.6 µM (active)
23 | COc1cc(NCCCC(C)N)c2ncccc2c1 (stereo unspecified) | – | 7.57 µM (active) | – | 8.49 µM (active) | 11.2 µM (active) | 11.2 µM (active) | 4.47 µM (active) | 5.62 µM (active) | 11.2 µM (active) | 4.47 µM (active) | 6.75 µM (active) | 8.91 µM (active) | 6.75 µM (active) | 7.57 µM (active) | – | 8.49 µM (active) | – | 1.41 µM (active) | 7.08 µM (active) | 8.91 µM (active)
